Source: PubChem
JMJD2A Tudor – JMJD2A Tudor domain (human) inhibition | O75164 | AlphaScreen JMJD2A-Tudor / H3K4me3 peptide binding | Potency, µM (top dose mostly 114 µM), without a hit: at the top dose activity change, negative = inhibition, usual class: inhibitors | 4.4% of 390,000 active | AID 504339; further: on the % scale 0 is the no-effect control and ±100 the full control effect; nearly all actives have a fitted effect of over 50% in size
G9a inh – blocks human histone lysine methyltransferase G9a; Q96KQ7; AID 504332; G9a H3K9 monomethylation, AlphaScreen, 2 h; 8.8% of 350,000 active; Potency, µM (series often up to 102 µM), without a hit: at the top dose activity, negative = inhibition, actives largely listed as inhibitors; further: on the % scale 0 is the no-effect control and ±100 the full control effect; nearly all actives have a fitted effect of over 75% in size
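Readings reflect AlphaScreen signal from monomethyl-H3K9 antibody detection. HMT at 20 nM; substrate b-H3K9 500 nM; cofactor SAM 20 uM; 2 h RT reaction; compounds tested as titrations in qHTS with 15 min preincubation.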
HP1b chromo inh – inhibitors of HP1-beta chromodomain binding to methylated histone tails | AlphaScreen HP1-beta / biotin-H3K9me3 peptide binding | Potency, µM (doses to about 114 µM), for the others: at the highest dose activity change, negative = inhibition, most hits filed as inhibitors | 0.56% of 390,000 active | P83916; further: nearly all actives have a fitted effect of over 70% in size
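Compound inhibition of the preformed complex between 50 nM HP1-beta and 50 nM biotinylated H3K9me3 peptide was read by AlphaScreen. Buffer was PBS pH 7.4 with 0.01% Tween-20. Incubations ran 30 min at room temperature, with 10 ug/mL donor/acceptor beads.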
GLS inhibitor – glutaminase GLS (human) inhibition; O94925; GLS enzymatic activity, qHTS titration; Potency, µM (highest dose often 45.5 µM), without a hit: at the top dose activity change, negative = inhibition, usual class: inhibitors; 0.21% of 410,000 active; AID 624170; further: on the % scale 0 is the no-effect control and ±100 the full control effect
Target sequence (O94925 whole entry, looked up): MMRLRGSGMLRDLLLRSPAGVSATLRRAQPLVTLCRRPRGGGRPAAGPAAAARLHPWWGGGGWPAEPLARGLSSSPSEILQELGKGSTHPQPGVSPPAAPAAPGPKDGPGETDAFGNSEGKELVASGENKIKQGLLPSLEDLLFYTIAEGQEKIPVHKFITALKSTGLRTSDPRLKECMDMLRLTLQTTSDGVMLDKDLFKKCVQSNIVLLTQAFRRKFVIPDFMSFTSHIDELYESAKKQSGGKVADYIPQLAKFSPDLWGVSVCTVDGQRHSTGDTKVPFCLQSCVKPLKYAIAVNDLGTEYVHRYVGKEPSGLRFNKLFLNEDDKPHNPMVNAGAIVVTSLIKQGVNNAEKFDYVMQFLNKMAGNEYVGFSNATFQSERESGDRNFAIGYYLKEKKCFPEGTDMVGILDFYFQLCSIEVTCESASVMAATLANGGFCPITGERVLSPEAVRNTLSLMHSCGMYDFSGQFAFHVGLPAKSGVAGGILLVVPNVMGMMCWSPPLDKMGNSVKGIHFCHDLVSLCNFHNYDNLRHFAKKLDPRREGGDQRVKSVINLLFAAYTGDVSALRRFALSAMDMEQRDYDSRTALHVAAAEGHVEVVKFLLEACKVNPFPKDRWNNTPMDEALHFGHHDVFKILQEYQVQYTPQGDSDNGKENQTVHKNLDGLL
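Read-out is an Amplex red fluorescence increase coupled through glutamate oxidase and HRP, measured before and after 30 min room-temperature incubation. hKGA is in 45 mM KH2PO4 (pH 8.2) with 0.02% Tween-20; glutamine added as 1mM solution.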
BAZ2B inh – blocks human BAZ2B. AlphaScreen BAZ2B-H3K14Ac peptide displacement. Potency, µM (highest dose often 114 µM), for the others: at the top dose activity change, negative = inhibition, most hits filed as inhibitors. 4.4% of 360,000 active; further: on the % scale 0 is the no-effect control and ±100 the full control effect; nearly all actives have a fitted effect of over 60% in size
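AlphaScreen luminescence quantifies BAZ2B engagement of H3K14Ac peptide; the protein and biotinylated peptide are both at 50 nM final, buffer PBS pH 7.4 with 0.01% Tween-20, all steps at room temperature.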
An asterisk follows results filed as active; ? = inconclusive; · = no result given; ! = not active in a repeat; [ ] = remark or other dose. Sampled rows, rich in hits. Any-hit rate of the full collection: about 10%. The call rests on the fitted dose curve; in most records, active means well fitted curve in the direction sought with a large enough effect; inconclusive means small, poorly fitted or top-dose-only effect, or another doubt; inactive means no such curve, though single readings can be large; an effect the other way counts as inactive or inconclusive. Potency means the concentration at half of the fitted maximal effect.

SMILES | JMJD2A Tudor | G9a inh | HP1b chromo inh | GLS inhibitor | BAZ2B inh
CN(/N=C/c1ccc2c(c1)OCO2)c1ccccc1 | ? | 10µM* | -31% | 21% | 28µM*
CCN(CC(=O)Nc1ccc(NC(C)=O)cc1)C(=O)CSc1ncnc2sc(C)c(C)c12 | ? | 13µM* | 8% | 1% | -32%
Cc1ccc(-c2csc(N3CCN(c4ccc5nc(-c6ccncc6)n(CCN6CCCCC6)c5c4)CC3)n2)cc1 | 45µM* | 35µM* | ? | 13% | ?
O=C(NNc1cc(Cl)ccc1Cl)c1cccs1 | -12% | 56µM* | 19% | 13µM* | 17%
Cc1ccc(OCCn2c(=S)[nH]c3ccccc32)c(C(C)C)c1 | -25% | · | -10% | 1% | ?
COC(=O)c1cccnc1 | · | ? | · | 8% | ·
CCC1CCCCN1CC(C)(C)NS(=O)(=O)c1ccccc1 (stereo not given) | 4.5µM* | 7.1µM* | ? | 8% | ?
CCOc1ccc(NC(=O)Cn2cc(C(=O)c3ccc(CC)cc3)c(=O)c3cc(C)ccc32)cc1 | -13% | ? | 25% | 7% | ?
CCN(CC)c1ccc(/C=N\NC(N)=O)cc1 | -27% | ? | 9% | 12% | -29%
Cc1nc2nc(SCC(=O)c3ccc([N+](=O)[O-])cc3)[nH]c2cc1Br | ? | 20µM* | 0% | -6% | 4%
C/C(=N\Nc1ccc(Cl)c(C(=O)O)c1)c1cccc([N+](=O)[O-])c1 | -22% | 16µM* | 51% | -5% | -33%
Cc1cccnc1N(C(=O)Nc1ccccc1)C1=NCC(C)(C)S1 | -27% | 56µM* | 11% | 17% | 3%
O=S(=O)(/N=C/c1c(O)ccc2ccccc12)c1cccs1 | · | 1.4µM* | · | · | 9%
COc1ccc(N2CCN(S(=O)(=O)c3ccc(OC)c(-c4noc(C)n4)c3)CC2)cc1 | -5% | -24%[59 µM] | 24% | -9% | -5%
Cc1ccc(-c2ccc(CCC(=O)O)n2-c2cccc(O)c2)cc1 | ? | 14µM* | -4% | 7% | ?
CC1CN(CCCOc2ccc([N+](=O)[O-])cc2)CC(C)O1 (stereo not given) | 14µM* | 10µM* | ? | 13% | -9%
CCOC(=O)c1ccc(OC(=O)c2cn(-c3cccc(OC)c3)c(=O)c3ccccc23)cc1 | -16% | 0%[59 µM] | 25%[57 µM] | 9% | 6%
COc1cccc(N2CCN(C(=O)c3ccc4nc[nH]c4c3)CC2)c1 | -34% | ? | 20% | 8% | -28%
CCN1CCN(CC2CC3C=CC2C3)CC1 (stereo not given) | 1.3µM* | ? | ? | 2% | 50µM*
CC(=O)Nc1ncc(N=Nc2cccc(C(F)(F)F)c2)s1 | -6% | 45µM* | 21% | 0% | -18%
O=c1c2c3n(c(=S)nc2[nH]n1-c1ccccc1)CCCCC3 | -14% | 50µM* | 17% | 7% | ?
CCOc1cccc(C(=O)Nc2c(C(=O)c3ccc(OC)cc3)oc3ccccc23)c1 | 21% | 26%[59 µM] | 32% | 3% | 18%
CCCN1CCc2[nH]c(=S)[nH]c(=O)c2C1 | ? | 32µM* | 21% | 5% | 14%
CC[C@@]1(C(=O)OC)N[C@H](CN(C)C(=O)Nc2ccc(OC)cc2)[C@@H]2C(=O)N(Cc3ccccc3)C(=O)[C@@H]21 | -23% | · | 23% | 18% | ·
Cc1ccc2cc3c(nc2c1)OCC3 | ? | 23% | 31% | -4% | -22%
SMILES | JMJD2A Tudor | G9a inh | HP1b chromo inh | GLS inhibitor | BAZ2B inh
COc1ccc(-c2csc(NCCc3nc4cc(Cl)c(N5CCCCC5)cc4n3CCOCCO)n2)cc1 | -29% | · | 17% | 9% | ·
C/C(=N\NC(=O)c1ccc(Cl)c(Cl)c1)c1ccc(Br)s1 | -5% | 27%[59 µM] | 33% | 0% | 12%
Cc1ccc(N2C(=O)CS(=O)(=O)C23C(=O)N(Cc2ccc(Cl)cc2)c2ccccc23)cc1C (stereo not given) | -16% | -47%[59 µM] | 28% | -7% | 4%[57.1 µM]
O=C(c1cc(Br)ccc1O)N1CCN(S(=O)(=O)Cc2ccccc2)CC1 | -2% | 1%[12.7 µM] | 23% | 10% | 6%
CCOC(=O)Cc1csc(NC(=O)c2cc(=O)c3ccccc3o2)n1 | -13% | -45% | 29% | 5% | -25%
CN1CCN(C2=C(Cl)C(=O)N(c3ccc(Cl)cc3)C2=O)CC1 | 40µM* | 5µM* | 26% | 4% | ·
CCCn1c(CN2CCN(C(=O)c3ccco3)CC2)nc2cc(S(=O)(=O)N(C)C)ccc21 | -8% | 40µM* | ? | 4% | 20%
CC(=O)Oc1oc(-c2ccccc2)nc1C=Nc1ccc(N(C)C)cc1 | -16% | -4% | 17% | -17% | 1%
CCOC(=O)C1=C(O)C(=O)NC(c2ccccc2)=C(OCC)C1 | -20% | 45µM* | 17% | -3% | -37%
Cc1cc(C)cc(N2C(=O)CC(c3ccccc3)CC2=O)c1 | -16% | 12%[2.33 µM] | 44% | 10% | 10%
Cc1cc(C)c2c(=O)cc(CSc3nnc(-c4ccccc4)n3C)[nH]c2c1 | 2% | 23%[59 µM] | 28%[57 µM] | 1% | 2%
O=C(NCc1ccc(F)cc1)c1cccc(N2CCCS2(=O)=O)c1 | 8% | -3%[59 µM] | 28% | -4% | 0%
O=C1[C@H]2[C@@H](c3ccccc3)N[C@]3(CCCN(CC4CCCCC4)C3=O)[C@H]2C(=O)N1Cc1ccccc1 | · | · | · | 3% | ·
CCOc1ccc(CCN2C(=O)C(=O)N([C@@H](Cc3ccccc3)CN3CCC[C@H]3CN3C(=O)C(=O)NC[C@@H]3Cc3ccccc3)C[C@@H]2CC(C)C)cc1 | · | · | · | 3% | ·
COC(=O)[C@]12CCCCC=C1N(Cc1ccc(Cl)cc1Cl)C(=O)[C@H](CC(=O)N1CCSCC1)C2 | · | · | · | 1% | ·
CN1CCc2c(sc(NC(=O)C3CCCN3S(=O)(=O)c3ccc(Cl)s3)c2C(N)=O)C1 (stereo not given) | -11% | 45µM* | 17% | 20% | -3%
O=C(CSc1nnc2c(n1)[nH]c1ccccc12)Nc1ccc(N2CCOCC2)cc1 | 32µM* | · | 0% | 3% | -31%
O=c1c2cn[nH]c2[nH]c(=S)n1-c1cccc2ccccc12 | -34% | 50µM* | 14% | 22% | -8%
COc1ccc2c(c1)c1c(c(=O)n(-c3cc(Cl)ccc3C)c(=O)n1CC(=O)N1CCCC1)n2C | -2% | ? | 47% | 1% | -3%
COc1cccc(OC)c1C(=O)OCC(=O)N1CCC(Cc2ccccc2)CC1 | -14% | · | 32%[57 µM] | 0% | ·
Cc1ccc2[nH]c3c(c2c1)CN(C(=O)CN1CCCCC1)CC3 | -14% | 50µM* | 14% | 11% | ?
Cc1cccc(OCC(=O)Nc2cc(S(=O)(=O)N3CCCCC3)ccc2N2CCN(C)CC2)c1 | -27% | -19% | 4%[57 µM] | -5% | ·
CCOC(=O)N1CCN(C(=O)CN(C)S(=O)(=O)c2ccc(OCC)cc2)CC1 | -6% | 2%[59 µM] | 34% | 0% | 11%
